Experimental data from PubChem BioAssay (EPA / NIEHS).
Active and inactive are the calls of the source. Rule for the calls: active = hit-call score of the fitted dose curve at least 0.9, where 1 is the maximum; inactive = score below 0.9.

Test: APR_HepG2_NuclearSize_24hr: Apredica 24-hour HepG2 Assay for Nuclear Size (AID 2282907)
Settings: high-content imaging, actives raise or lower the signal
How it was run: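 Nuclear size from Hoechst 33342-stained, formaldehyde-fixed HepG2 nuclei imaged by high-content microscopy, after 24 h dosing at ten concentrations from 0.39 to 200 uM in 0.5% DMSO; gain or loss relative to DMSO baseline.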
In the case of `CCCCOC(=O)c1ccc(O)cc1`, the outcome was “inactive”. In the case of `CCCCCCCCCCCC[N+](C)(C)C`, the outcome was “inactive”. For `CCCCCCCC[Si](OCC)(OCC)OCC`, the outcome was “inactive”. For `Clc1cc(Cl)c2c(c1)N=C1CCCCCN1C2`, the outcome was “inactive”. For `COCC(C)OCC(C)OCC(C)O` (stereo unspecified), the outcome was “inactive”. For `CCCCOC(=O)CC(CC(=O)OCCCC)(OC(C)=O)C(=O)OCCCC`, the outcome was “inactive”. In the case of `OC12N=C(c3ccccc3)SC1Cc1cc(Cl)ccc12` (stereo unspecified), the outcome was “inactive”. With `O=C(O)c1ccccc1C(=O)OCc1ccccc1` the outcome was “inactive”. With `CN1C(=O)CC[C@H]1c1cccnc1` the outcome was “inactive”. With `Cc1cc2c(cc1C(F)(F)F)N(C(=O)Nc1ccc(Oc3cccnc3C)nc1)CC2` the outcome was “inactive”. In the case of `Oc1ccccc1`, the outcome was “inactive”. For `Clc1ccccc1C(c1ccccc1)(c1ccccc1)n1ccnc1`, the AC50 was 72.3 µM (active). With `CCN(CC)C(=O)c1cc(S(=O)(=O)Cc2ccccc2)c(N2CCC(c3ccccc3)CC2)cc1N(CC)CCN(C)C` the outcome was “inactive”. For `CCN(Cc1cccnc1)C(=O)c1cccc(Cl)c1[C@]1(C)C(=O)N(Cc2ccc(OC)cc2OC)c2ccc(Cl)cc21`, the outcome was “inactive”. In the case of `O=c1[nH]sc2ccccc12`, the outcome was “inactive”. For `CC/C(=C(/CC)c1ccc(O)cc1)c1ccc(O)cc1`, the outcome was “inactive”. In the case of `O=C(O)c1ccccc1-n1cc(C(=O)O)c(=O)c2cc(Nc3c(F)cc(F)cc3Cl)c(Cl)cc21`, the outcome was “inactive”. In the case of `CCCC(=O)OCCC(C)C`, the outcome was “inactive”. For `CC[C@@H]1C[C@H](N(Cc2cc(C(F)(F)F)cc(C(F)(F)F)c2)C(C)=O)c2cc(C(F)(F)F)ccc2N1C(=O)OC(C)C`, the outcome was “inactive”. In the case of `C[C@]12CC[C@@H]3c4ccc(O)cc4CC[C@H]3[C@@H]1CC[C@H]2O`, the AC50 was 105 µM (active). With `CC(C)(C)c1csc(-c2cc3cc(OCc4ccccc4CC(=O)O)ccc3o2)n1` the outcome was “inactive”. In the case of `Cc1oc2c(NC(=O)c3c(Cl)cccc3Cl)cccc2c1C(C)(C)O`, the outcome was “inactive”. With `O=C(O)Cc1cc(I)c(Oc2ccc(O)c(I)c2)c(I)c1` the outcome was “inactive”. For `NC(=O)c1nc(-c2cccc(-c3cc(F)ccc3OCC(F)(F)C(F)(F)F)c2)n[nH]1`, the outcome was “inactive”. In the case of `Cc1occc1C(=O)Nc1ccc(C(=O)N2CCC(F)(F)/C(=C\C(=O)N3CCC(N4CCCCC4)CC3)c3ccccc32)cc1`, the outcome was “inactive”. In the case of `NCc1cccc(C2CCN(C(=O)c3ccc(C#Cc4ccccc4F)o3)CC2)c1`, the outcome was “inactive”. For `c1ccc2ccccc2c1`, the outcome was “inactive”. With `CCCCCCCCCCCCO` the outcome was “inactive”. In the case of `C[C@]12CC[C@@H]3c4ccc(O)cc4CC[C@H]3[C@@H]1CCC2=O`, the outcome was “inactive”. With `Cc1cn([C@H]2C[C@H](N=[N+]=[N-])[C@@H](CO)O2)c(=O)[nH]c1=O` the outcome was “inactive”. With `Cc1cccc2ccccc12` the outcome was “inactive”. In the case of `CC1=CC(=O)/C(=C(/C)O)C(=O)O1`, the outcome was “inactive”. In the case of `CN(C[C@@H](CC[N+]12CCC(C3CCCCC3)(CC1)CC2)c1ccc(Cl)c(Cl)c1)C(=O)c1cc(C(F)(F)F)cc(C(F)(F)F)c1`, the outcome was “inactive”. With `CCCOC(=O)c1cc(O)c(O)c(O)c1` the outcome was “inactive”. For `CCCCCCCCOC(=O)c1cc(O)c(O)c(O)c1`, the outcome was “inactive”. For `CN(C)c1ccc(C(=C2C=CC(=[N+](C)C)C=C2)c2ccc(N(C)C)cc2)cc1`, the outcome was “inactive”. For `Cc1ccc2oc(CN(Cc3ccccc3)C(=O)Nc3c(F)cc(F)cc3F)c(-c3ccc(Cl)cc3)c2c1`, the outcome was “inactive”. In the case of `O=CCCCC=O`, the outcome was “inactive”.

Test: APR_HepG2_CellLoss_24hr: Apredica 24-hour HepG2 Assay for Cell Loss (AID 2282908);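 for AC50: fit in both directions so a hit may be cell loss or gain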
Settings: high-content imaging
How it was run: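 Nuclei stained with Hoechst 33342 after formaldehyde fixation (3.7%) were imaged at 20x to count cells. Exposure lasted 24 hr, at ten concentrations from 0.39 to 200 uM in duplicate, with 0.5% v/v DMSO. Fit bidirectional, relative to DMSO.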
In the case of `CCCCOC(=O)c1ccc(O)cc1`, the outcome was “inactive”. For `CCCCCCCCCCCC[N+](C)(C)C`, the AC50 was 75.6 µM (active). For `CCCCCCCC[Si](OCC)(OCC)OCC`, the AC50 was 118 µM (active). In the case of `Clc1cc(Cl)c2c(c1)N=C1CCCCCN1C2`, the outcome was “inactive”. With `COCC(C)OCC(C)OCC(C)O` (stereo unspecified) the outcome was “inactive”. With `CCCCOC(=O)CC(CC(=O)OCCCC)(OC(C)=O)C(=O)OCCCC` the AC50 was 27.7 µM (active). With `OC12N=C(c3ccccc3)SC1Cc1cc(Cl)ccc12` (stereo unspecified) the outcome was “inactive”. In the case of `O=C(O)c1ccccc1C(=O)OCc1ccccc1`, the outcome was “inactive”. With `CN1C(=O)CC[C@H]1c1cccnc1` the outcome was “inactive”. In the case of `Cc1cc2c(cc1C(F)(F)F)N(C(=O)Nc1ccc(Oc3cccnc3C)nc1)CC2`, the AC50 was 50.2 µM (active). With `Oc1ccccc1` the outcome was “inactive”. With `Clc1ccccc1C(c1ccccc1)(c1ccccc1)n1ccnc1` the AC50 was 20.3 µM (active). With `CCN(CC)C(=O)c1cc(S(=O)(=O)Cc2ccccc2)c(N2CCC(c3ccccc3)CC2)cc1N(CC)CCN(C)C` the AC50 was 5.48 µM (active). For `CCN(Cc1cccnc1)C(=O)c1cccc(Cl)c1[C@]1(C)C(=O)N(Cc2ccc(OC)cc2OC)c2ccc(Cl)cc21`, the outcome was “inactive”. With `O=c1[nH]sc2ccccc12` the AC50 was 29 µM (active). With `CC/C(=C(/CC)c1ccc(O)cc1)c1ccc(O)cc1` the AC50 was 90.9 µM (active). In the case of `O=C(O)c1ccccc1-n1cc(C(=O)O)c(=O)c2cc(Nc3c(F)cc(F)cc3Cl)c(Cl)cc21`, the outcome was “inactive”. With `CCCC(=O)OCCC(C)C` the outcome was “inactive”. With `CC[C@@H]1C[C@H](N(Cc2cc(C(F)(F)F)cc(C(F)(F)F)c2)C(C)=O)c2cc(C(F)(F)F)ccc2N1C(=O)OC(C)C` the outcome was “inactive”. For `C[C@]12CC[C@@H]3c4ccc(O)cc4CC[C@H]3[C@@H]1CC[C@H]2O`, the AC50 was 68.1 µM (active). In the case of `CC(C)(C)c1csc(-c2cc3cc(OCc4ccccc4CC(=O)O)ccc3o2)n1`, the outcome was “inactive”. With `Cc1oc2c(NC(=O)c3c(Cl)cccc3Cl)cccc2c1C(C)(C)O` the outcome was “inactive”. With `O=C(O)Cc1cc(I)c(Oc2ccc(O)c(I)c2)c(I)c1` the outcome was “inactive”. In the case of `NC(=O)c1nc(-c2cccc(-c3cc(F)ccc3OCC(F)(F)C(F)(F)F)c2)n[nH]1`, the AC50 was 127 µM (active). In the case of `Cc1occc1C(=O)Nc1ccc(C(=O)N2CCC(F)(F)/C(=C\C(=O)N3CCC(N4CCCCC4)CC3)c3ccccc32)cc1`, the AC50 was 16.2 µM (active). In the case of `NCc1cccc(C2CCN(C(=O)c3ccc(C#Cc4ccccc4F)o3)CC2)c1`, the AC50 was 17.7 µM (active). For `c1ccc2ccccc2c1`, the outcome was “inactive”. In the case of `CCCCCCCCCCCCO`, the outcome was “inactive”. For `C[C@]12CC[C@@H]3c4ccc(O)cc4CC[C@H]3[C@@H]1CCC2=O`, the outcome was “inactive”. In the case of `Cc1cn([C@H]2C[C@H](N=[N+]=[N-])[C@@H](CO)O2)c(=O)[nH]c1=O`, the outcome was “inactive”. For `Cc1cccc2ccccc12`, the outcome was “inactive”. For `CC1=CC(=O)/C(=C(/C)O)C(=O)O1`, the outcome was “inactive”. For `CN(C[C@@H](CC[N+]12CCC(C3CCCCC3)(CC1)CC2)c1ccc(Cl)c(Cl)c1)C(=O)c1cc(C(F)(F)F)cc(C(F)(F)F)c1`, the AC50 was 13.1 µM (active). With `CCCOC(=O)c1cc(O)c(O)c(O)c1` the outcome was “inactive”. In the case of `CCCCCCCCOC(=O)c1cc(O)c(O)c(O)c1`, the AC50 was 90 µM (active). For `CN(C)c1ccc(C(=C2C=CC(=[N+](C)C)C=C2)c2ccc(N(C)C)cc2)cc1`, the AC50 was 6.05 µM (active). With `Cc1ccc2oc(CN(Cc3ccccc3)C(=O)Nc3c(F)cc(F)cc3F)c(-c3ccc(Cl)cc3)c2c1` the outcome was “inactive”. With `O=CCCCC=O` the outcome was “inactive”.
